About 360 (30%) of roughly 1,200 compounds were called active. The rule behind the calls is not given here. Only a sample is shown. A call without a number means that no potency is given here. Potency and affinity values are given separately.

The nature of this assay: bacterial growth inhibition, dose response, counter-screen, BacTiter-Glo luminescence, cherry-picked samples (AID 504843).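 Note: growth measured after 8 h incubation at 30 °C.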 To be noted: BacTiter-Glo ATP luminescence; series mostly up to 15 µM. (In general: The purpose of a counterscreen is to sort out artefacts and off-target activity.)
For `CCCNC(=O)c1cc(C)no1`, the result was inactive.

Regarding `CCCCc1ccc(N=N/C(C(=O)Nc2ccc(NC(C)=O)cc2OC)=C(/C)O)cc1`, the compound was called inactive.

In the case of `COc1ccc(/C(C)=N/NC(=O)CNC(=O)c2ccncc2)c(OC)c1`, the outcome was inactive.

As to `Cc1ccc(C)c(S(=O)(=O)Nc2cc(SCC(=O)O)c(O)c3ccccc23)c1`, the outcome was inactive.

Turning to `CC1(C)c2ccccc2N2CC(=O)NC21/C=C/c1ccco1` (centres undefined), the compound was called inactive.

`C=CCn1cccc(C(=O)Nc2ccc(OC)cc2)c1=O`: the outcome was inactive.

With `C=CCNC(=S)Nc1cccc2[nH]ncc12`, the result was inactive.

In the case of `O=[N+]([O-])c1cccc(N(CC(O)CN2CCCCC2)S(=O)(=O)c2ccccc2)c1` (centres undefined), the compound was classed as inactive.

As to `COc1cccc(CN2CCN(C(=O)c3ccco3)CC2)c1`, the outcome was inactive.

With `Nc1ccc(S(=O)(=O)N2CCCc3ccccc32)cc1`, the outcome was inactive.

In the case of `O=C(COC(=O)c1cccc(S(=O)(=O)N2CCc3ccccc32)c1)Nc1ncc(C(F)(F)F)cc1Cl`, the outcome was inactive.

Regarding `CCC(CO)NC(=O)c1cccc(S(=O)(=O)N2c3ccccc3CC2C)c1` (centres undefined), the call was inactive.

As to `COc1ccc(S(=O)(=O)Nc2nc3c(s2)CCCC3)cc1`, the outcome was inactive.

Consider `C[C@H]1NC(=O)[C@@]2(C)[C@@H](c3ccccc3)[C@H]3COc4ccccc4[C@H]3N2C1=O`, for which the outcome was inactive.

As to `CCNc1nc(SCCOc2ccc(C)cc2)nc(N(C)C)n1`, the result was inactive.

With `CCC1SC(C)C/C(=N/NC(N)=O)C1C` (centres undefined), the outcome was inactive.

As to `CN(C)c1cccc(C(=O)N/N=C/c2ccccc2F)c1`, the call was inactive.

`CCOC(=O)c1ccc(NC(=O)c2cn(CCC#N)nc2-c2ccc3c(c2)OCCO3)cc1`: the call was inactive.

As for `O=C(NCc1cccnc1)c1cccc(-c2cc3ccccc3oc2=O)c1`, the result was inactive.

Take `Cc1cnc(C(=O)OCC(=O)Nc2sc3c(c2C#N)CCC3)cn1`: the result was inactive.

`CC1CCN(C(=O)c2ccc(S(=O)(=O)N3CCCC3)cc2)CC1`: the compound was called inactive.

Consider `CCOC(=O)C1CCN(C(=O)Nc2ccc(C)c(Cl)c2)CC1`, for which the outcome was inactive.

For `CC(=O)Oc1ccc(C(=O)Nc2ccccc2C(=O)N2CCCCC2)cc1`, the compound was called inactive.

For the compound `Cc1ccccc1C(=O)N1CCN(c2ccc(NC(=S)NC(=O)c3cccs3)cc2)CC1`, the compound was called inactive.

For the compound `CCc1ccc2c(COC(=O)C3CC(=O)N(CCc4ccccc4)C3)cc(=O)oc2c1` (centres undefined), the outcome was inactive.

As for `CN(C)c1nc(NCc2ccccc2)nc(SCC(N)=O)n1`, the outcome was inactive.

In the case of `CCn1c(SCC(=O)c2ccccc2)nnc1-c1cccnc1`, the outcome was inactive.

For the compound `CCOC(=O)C(C(=O)Nc1ccc(C)cc1)C1CCCCC1` (centres undefined), the compound was called inactive.

For the compound `COc1ccc(NC(=O)COCC(=O)Nc2ccc(C)cc2)cc1`, the compound was classed as inactive.

As to `CC(C)(C)CC(=O)Nc1cccc(-c2cn3cccnc3n2)c1`, the compound was classed as inactive.

On to `Cc1ccc(OCCNS(=O)(=O)c2ccc(N3CCCC3=O)cc2)cc1C`, for which the outcome was inactive.

For `CCCCOc1ccc(NC(=O)c2cc(F)c(F)cc2Cl)cc1`, the result was inactive.

On to `CCc1ccc(NC(=O)Nc2cc(C(=O)NCC3CCCO3)ccc2N2CC3CC(C2)c2cccc(=O)n2C3)cc1` (centres undefined), for which the call was inactive.

As for `COc1ccccc1OCCNC(=O)C1CCN(C(C)=O)CC1`, the compound was called inactive.

Regarding `CC(C)(C)OC(=O)NCCCCCNC(=O)c1[nH]cnc1C(=O)NC1CCN(C(=O)OC(C)(C)C)CC1`, the result was inactive.

Take `Cc1cc(C)cc(-n2c(C)cc(/C=C3\C(=N)N4N=C(CC(C)C)SC4=NC3=O)c2C)c1`: the result was inactive.

In the case of `COc1ccc(CCNC(=O)/C=C/c2ccco2)cc1OC`, the outcome was inactive.

For the compound `O=C(NNc1ccnc2cc(Cl)ccc12)C1CCCCC1`, the compound was classed as inactive.

Take `Cc1ccc(CN(C(=O)c2sc3ccccc3c2Cl)C2CCS(=O)(=O)C2)cc1` (centres undefined): the compound was called inactive.

`O=C(O)[C@H](CO)Nc1ncnc2sc3c(c12)CCC3`: the result was inactive.

As to `O=C(CCNS(=O)(=O)c1ccccc1C(F)(F)F)N1CCN(c2ccccc2O)CC1`, the compound was called inactive.

With `CCN(CC)C(=O)CSc1nc2ccccc2o1`, the compound was called inactive.

Consider `CCCCN(CC)CCNC(=S)Nc1ccc2nc(N3CCN(C)CC3)cc(C)c2c1`, for which the call was inactive.

On to `O=C(Nc1ccc(C2=NCCN2)cc1)c1ccc(C(=O)Nc2ccc(C3=NCCN3)cc2)c([N+](=O)[O-])c1`, for which the result was inactive.

In the case of `CC(=O)Nc1ccc(Nc2nc(C)c([N+](=O)[O-])c(N(C)c3ccccc3)n2)cc1`, the result was inactive.

Regarding `CC1CN(C(=O)c2cc3cc([N+](=O)[O-])ccc3oc2=O)CC(C)O1` (centres undefined), the call was inactive.

As for `O=C(CSC1=NCCS1)c1ccc(Cl)cc1`, the call was inactive.

Take `Cc1[nH]c2ccccc2c1Cc1nnc(SCC(N)=O)o1`: the result was inactive.

Consider `COc1ccc(-c2cc(C)no2)cc1S(=O)(=O)NCCCN1CCCCCC1`, for which the compound was called inactive.

In the case of `CCNc1c(NS(=O)(=O)c2ccc(OC)cc2)c(=O)oc2ccccc12`, the outcome was inactive.

Regarding `COc1ccccc1N1CCN(c2nc(-c3ccccc3)cc(C(F)(F)F)n2)CC1`, the outcome was inactive.

With `CCNc1nc(NCC)nc(OCCOC(C)=O)n1`, the call was inactive.

With `Nc1cc(N)nc(SCc2ccc(Cl)cc2)n1`, the outcome was inactive.

On to `O=C(Nc1ccccc1F)c1ccc([N+](=O)[O-])s1`, for which the compound was classed as inactive.

In the case of `Cc1cccc(NC(=O)c2cc(S(=O)(=O)N3CCC4(CC3)OCCO4)ccc2F)c1`, the compound was called inactive.

`c1ccc2c(N3CCOCC3)nc(-c3ccncc3)nc2c1`: the compound was classed as inactive.

In the case of `CCNC(=O)NC(=O)C(C)OC(=O)C1CCN(S(=O)(=O)c2ccccc2F)CC1` (centres undefined), the outcome was inactive.

`Cc1ccc(C)c(SCC(=O)Nc2cccc(S(=O)(=O)NC3=NCCCCC3)c2)c1`: the result was inactive.

Regarding `Cc1cc(C)c(S(=O)(=O)N2CCN(C(=O)CN3C(=O)NC4(CCCC4)C3=O)CC2)c(C)c1`, the compound was called inactive.

As to `Cc1ccc(CCNC(=O)CCS(=O)(=O)c2cc3c(cc2C)NC(=O)CO3)cc1`, the result was inactive.

With `CN(Cc1ccccc1)c1ncnc2sccc12`, the outcome was inactive.

As to `Cc1cccc(NC(=O)[C@H](Cc2ccccc2)NC(=O)OCc2ccccc2)c1`, the compound was classed as inactive.

As for `CC(C)(C)CC(=O)Nc1ccc(Nc2ccccc2)cc1`, the outcome was inactive.

Turning to `CC(C)CN(C(=O)COC(=O)c1ccccc1NCc1ccco1)c1c(N)n(Cc2ccccc2)c(=O)[nH]c1=O`, the result was inactive.

For the compound `CSc1ncccc1C(=O)OCC(=O)N(C)c1c(N)n(Cc2ccccc2)c(=O)[nH]c1=O`, the outcome was inactive.

For `COC(=O)C[C@H]1c2cc(F)cc(F)c2S(=O)(=O)N1C1CCN(Cc2ccccc2)CC1`, the compound was classed as inactive.

Consider `CCCCN(CC)CCNS(=O)(=O)c1ccc2c(c1)oc(=O)n2C`, for which the call was inactive.

Turning to `O=C(Cn1c(=O)oc2cc(S(=O)(=O)N3CCc4ccccc43)ccc21)N1CCCCC1`, the compound was classed as inactive.

As to `CCOc1cc(/C=N/NC(=O)C(=O)NCc2cccnc2)ccc1O`, the result was inactive.

`COc1ccccc1C(=O)Nc1ccc2c(c1)CN(Cc1cnc(C)s1)CC2`: the compound was classed as inactive.

As to `Cc1cccc(NC(=O)CNC(=O)CN2C(=O)NC3(CCc4ccccc43)C2=O)c1C` (centres undefined), the result was inactive.

Turning to `Cc1ccccc1NC(=S)N1CCN(Cc2ccc3c(c2)OCO3)CC1`, the result was inactive.

As for `Cc1ccc(C)c(NC(=O)CN(C)C(=O)c2cccc(S(=O)(=O)N(C)C)c2)c1`, the result was inactive.

For `CCN(CC)S(=O)(=O)c1cc(NC(=O)c2ccc(-n3cncn3)c([N+](=O)[O-])c2)ccc1C`, the compound was classed as inactive.

Regarding `CC1CCN(c2ccc(C(=O)NCc3ccco3)cc2[N+](=O)[O-])CC1`, the compound was classed as inactive.

On to `CC1(C)C2CCC1(C)C(NC(=O)/C=C/c1ccccc1)C2` (centres undefined), for which the compound was called inactive.

Regarding `O=c1oc2ccccc2c(N2CCC(c3ccccc3)CC2)c1[N+](=O)[O-]`, the call was inactive.

Consider `Cc1ccccc1N/N=C/c1ccc(C#N)cc1`, for which the compound was called inactive.

For the compound `Cc1ccc(-c2nn(-c3ccccc3)cc2CC(=S)N2CCOCC2)cc1`, the result was inactive.

In the case of `O=C(CSc1nnc(-c2ccccc2)n1C1CCCCC1)N1CCCC1`, the compound was called inactive.

Consider `Cc1cccc(-n2c(SCC(=O)NC3CCCC3)nnc2-c2ccoc2C)c1`, for which the result was inactive.

As for `Cc1ccc(C2CC(c3ccccc3)n3ncnc3N2)cc1` (centres undefined), the outcome was inactive.

For the compound `CCn1c(C)cc(/C=C2/NC(=O)N(Cc3ccccc3F)C2=O)c1C`, the outcome was inactive.

As for `COc1cccc(NC(=O)c2ccc3c(SCC(=O)O)c4c(nc3c2)CCCC4)c1`, the compound was classed as inactive.

Turning to `CC(=O)Nc1cccc(Oc2nc(C(F)(F)F)nc3ccccc23)c1`, the result was inactive.

For the compound `Cc1ccc(OCCOCCNC(C)(C)C)c([N+](=O)[O-])c1`, the result was inactive.

As for `N#Cc1ccccc1CSc1ccccn1`, the compound was called inactive.

Turning to `CC(CN1CCOCC1)(NS(=O)(=O)c1ccccc1)c1ccccc1` (centres undefined), the compound was classed as inactive.

In the case of `O=C(CNC1CCCCC1)Nc1cc(S(=O)(=O)N2CCOCC2)ccc1Cl`, the compound was called inactive.

Take `O=C(CNC1CCCCCC1)Nc1ccccc1N1CCCCC1`: the result was inactive.

Turning to `O=C(NCCOC(=O)c1cccs1)c1cccnc1`, the result was inactive.

As to `COc1ccc(OC)c(-n2c(SCC(=O)N3CCc4ccccc43)nc3c(c2=O)SCC3)c1`, the outcome was inactive.

Turning to `Fc1cccc(NC(=S)NCCCN2CCOCC2)c1`, the call was inactive.

In the case of `O=C1CCCN1Cc1ccccc1`, the call was inactive.

`O=C(Cn1nc(C(=O)O)c2ccccc2c1=O)NCc1ccco1`: the compound was called inactive.

Regarding `N#C/C(=C(/O)CN1CCN(c2ccccc2F)CC1)c1nc(-c2ccc(Cl)cc2)cs1`, the result was inactive.

`C[C@@H]1CN([C@H](C)CO)C(=O)c2cc(NS(=O)(=O)c3cccs3)ccc2O[C@H]1CN(C)Cc1ccccc1`: the outcome was inactive.

`COc1cc(/C=N/NC(=O)c2ccccn2)ccc1OC(=O)c1ccc(Br)cc1`: the call was inactive.

Take `C(=N\Nc1ccccn1)/c1ccc(N2CCOCC2)cc1`: the compound was classed as inactive.

As for `Cn1c(Cn2c(=O)sc3ccccc32)nnc1SCc1ccccc1F`, the call was inactive.

In the case of `CCCCCCc1ccc(N2C[C@H](Cc3ccccc3)[C@@H](CC(=O)NCc3ccc(OC)cc3)C2=O)cc1`, the outcome was inactive.

With `CCCC(=O)c1c[nH]c(C(=O)N2CCOCC2)c1`, the result was inactive.

With `CCCNC(=O)COc1coc(CN2CCN(c3ccccc3F)CC2)cc1=O`, the compound was classed as inactive.

Turning to `CCCc1[nH]nc2c1C(c1ccc(OC(=O)c3ccco3)cc1)C(C#N)=C(N)O2` (centres undefined), the compound was classed as inactive.

Take `CC(=O)c1ccc([C@H]2C[C@@]34CN(C(=O)OC(C)(C)C)S(=O)(=O)[C@H]3C[C@H]2O4)cc1`: the call was inactive.

As to `CCOC(=O)CSc1nnc(CNC(=O)c2ccc([N+](=O)[O-])cc2)n1C`, the outcome was inactive.

For the compound `NC(=O)c1cc2ccc(O)cc2oc1=Nc1ccccc1`, the compound was classed as inactive.

As to `Cc1ccc(NCc2nnc3n2CCCCC3)c(C)c1`, the result was inactive.

For the compound `C[C@H](NS(=O)(=O)c1ccc(Cl)c(Cl)c1)C(=O)OCc1cc(=O)n2cc(Br)ccc2n1`, the result was inactive.

As to `Cc1ccc(NC(=S)NC(=O)c2ccc(F)cc2)cc1S(=O)(=O)Nc1ccccc1Cl`, the call was inactive.

For the compound `COc1ccc(NS(=O)(=O)c2cc(NC(=O)CCc3ccc(OC)c(OC)c3)ccc2N2CCOCC2)cc1`, the result was inactive.

Turning to `CCOC(=O)c1c(NC(NC(C)=O)C(Cl)(Cl)Cl)sc(C(C)=O)c1C` (centres undefined), the result was inactive.

For the compound `OCc1ccnc2c(O)cccc12`, the call was inactive.

With `CCOC(=O)/C(C#N)=C/c1ccc(OCC(=O)Nc2ccccc2)c(OC)c1`, the call was inactive.

Source of the values: PubChem BioAssay AID504843 (Broad Institute, 2011).
